Screens from PubChem.
TexasRed fluor = alters Texas Red total fluorescence, flagging assay interference; TRb/SRC2 Texas Red total fluorescence interference; Potency, µM (series often up to 106 µM), without a hit: at the top dose fluorescence change, negative = quenching; 0.29% of 280,000 active; AID 1479; active means well fitted curve in either direction with a large enough effect; inconclusive means small, poorly fitted or top-dose-only effect; further: potency means the concentration at half of the fitted maximal effect; on the % scale 0 is the no-effect control and ±100 the full control effect
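Flags fluorescent or light-absorbing compounds by total fluorescence, S + 2P, at 555 nm excitation and 632 nm emission. Mixture: 20 nM Texas Red SRC2 peptide, 0.6 uM human TRb LBD, 1 uM T3, 5% DMSO; compound exposure 5 h at ambient temperature.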
TRb-SRC2 inh = disrupts binding of human TR beta to SRC2 | AID 1469 | TRbeta-SRC2 peptide binding, fluorescence polarization; receptor liganded with 1 µM T3 | 0.065% of 280,000 active | Potency, µM (highest dose often 106 µM), without a hit: at the highest dose activity change, negative = inhibition, hits mostly inhibitors | P10828;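 further: potency means the concentration at half of the fitted maximal effect; plate controls were bound peptide for no effect and peptide without receptor for full effect; nearly all actives have a fitted effect of over 50% in size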
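Polarization signal, normalized between peptide-alone and full complex controls, measured compound effects on T3-liganded human TRb LBD (0.6 uM) binding 20 nM Texas Red SRC2 peptide after 5 hr.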
RGS12 GoLoco inh-1 = inhibitors of human Gai1-RGS12 GoLoco interaction (red fluorophore); P63096; Gai1:RGS12 GoLoco peptide FP, rhodamine, 10 min; Potency, µM (highest dose often 61.6 µM), for inactives: at the top dose activity, negative = inhibition, usual class: inhibitors; 0.44% of 230,000 active; AID 880; active means well fitted inhibition curve with a large enough effect, not every such curve was filed as active; inactive means no such curve, though single readings can be large or run the other way; further: potency means the concentration at half of the fitted maximal effect; on the % scale 0 is the no-effect control and ±100 the full control effect; nearly all actives have a fitted effect of over 30% in size
RECQ1 inh-1 = blocks DNA unwinding by human RECQ1; Potency, µM (highest dose often 57.3 µM), for inactives: top-dose activity, negative = inhibition, hits mostly inhibitors; RECQ1 DNA unwinding, red fluorescence kinetic read; P46063; 0.54% of 240,000 active;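 further: potency means the concentration at half of the fitted maximal effect; plate controls were vehicle for no effect and no enzyme for full effect; nearly all actives have a fitted effect of over 30% in size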
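50 nM RECQ1T1 preincubated 15 min with compound in Tris pH 8.0 buffer with MgCl2, DTT, Tween-20 and 2.5 ug/ml poly(dI-dC); started with 200 nM TAMRA/BHQ-2 forked duplex and 2 mM ATP. Unwinding read as fluorescence (525/598 nm), two reads 2 h apart.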
BLM inh-1 = Bloom syndrome helicase (human) inhibition. AID 2528. recombinant BLM DNA unwinding, fluorescence dequenching. 0.2% of 350,000 active. Potency, µM (top dose mostly 56.1 µM), for the others: at the highest dose activity change, negative = inhibition, most hits filed as inhibitors;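 further: potency means the concentration at half of the fitted maximal effect; plate controls were vehicle for no effect and no enzyme for full effect; nearly all actives have a fitted effect of over 35% in size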
ERG-DNA inh = inhibitors of human ERG Ets domain-DNA interaction | P11308 | fluorescence polarization, His-ERG Ets domain / labelled DNA | Potency, µM (highest dose often 76.9 µM), for inactives: top-dose FP activity, negative = inhibition, hits mostly inhibitors | 0.028% of 370,000 active | AID 624246; active means well fitted inhibition curve with a large enough effect in the polarisation, with a control signal flat; inconclusive means small, poorly fitted or top-dose-only effect, or effect the other way, or a change in a side signal; inactive means no such curve, though single readings can be large or run the other way; the % refers to the polarisation;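 further: polarization taken with two DNA probes labelled with fluorescein and Texas red; potency means the concentration at half of the fitted maximal effect; % of control where 0% means no effect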
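His-tagged ERG Ets domain (1 uM in the protein solution; 300mM KCl, 50mM Tris-HCl, 1mM EDTA, 1mM DTT, pH 7.5) received compound, then a probe mix of 5 nM fluorescein-DNA and 100nM Texas-615-DNA. Fluorescence polarization was read for both dyes.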
RGS12 GoLoco inh-2 = confirmation of human RGS12 GoLoco motif inhibitors; shares compounds with RGS12 GoLoco inh-1; Gai1/rhodamine-RGS12 GoLoco peptide fluorescence polarization; Potency, µM (doses to about 57.1 µM), for inactives: at the highest dose activity, negative = inhibition, hits mostly inhibitors; 50% of 110 active; AID 2390
Target sequence (O14924 whole entry, looked up): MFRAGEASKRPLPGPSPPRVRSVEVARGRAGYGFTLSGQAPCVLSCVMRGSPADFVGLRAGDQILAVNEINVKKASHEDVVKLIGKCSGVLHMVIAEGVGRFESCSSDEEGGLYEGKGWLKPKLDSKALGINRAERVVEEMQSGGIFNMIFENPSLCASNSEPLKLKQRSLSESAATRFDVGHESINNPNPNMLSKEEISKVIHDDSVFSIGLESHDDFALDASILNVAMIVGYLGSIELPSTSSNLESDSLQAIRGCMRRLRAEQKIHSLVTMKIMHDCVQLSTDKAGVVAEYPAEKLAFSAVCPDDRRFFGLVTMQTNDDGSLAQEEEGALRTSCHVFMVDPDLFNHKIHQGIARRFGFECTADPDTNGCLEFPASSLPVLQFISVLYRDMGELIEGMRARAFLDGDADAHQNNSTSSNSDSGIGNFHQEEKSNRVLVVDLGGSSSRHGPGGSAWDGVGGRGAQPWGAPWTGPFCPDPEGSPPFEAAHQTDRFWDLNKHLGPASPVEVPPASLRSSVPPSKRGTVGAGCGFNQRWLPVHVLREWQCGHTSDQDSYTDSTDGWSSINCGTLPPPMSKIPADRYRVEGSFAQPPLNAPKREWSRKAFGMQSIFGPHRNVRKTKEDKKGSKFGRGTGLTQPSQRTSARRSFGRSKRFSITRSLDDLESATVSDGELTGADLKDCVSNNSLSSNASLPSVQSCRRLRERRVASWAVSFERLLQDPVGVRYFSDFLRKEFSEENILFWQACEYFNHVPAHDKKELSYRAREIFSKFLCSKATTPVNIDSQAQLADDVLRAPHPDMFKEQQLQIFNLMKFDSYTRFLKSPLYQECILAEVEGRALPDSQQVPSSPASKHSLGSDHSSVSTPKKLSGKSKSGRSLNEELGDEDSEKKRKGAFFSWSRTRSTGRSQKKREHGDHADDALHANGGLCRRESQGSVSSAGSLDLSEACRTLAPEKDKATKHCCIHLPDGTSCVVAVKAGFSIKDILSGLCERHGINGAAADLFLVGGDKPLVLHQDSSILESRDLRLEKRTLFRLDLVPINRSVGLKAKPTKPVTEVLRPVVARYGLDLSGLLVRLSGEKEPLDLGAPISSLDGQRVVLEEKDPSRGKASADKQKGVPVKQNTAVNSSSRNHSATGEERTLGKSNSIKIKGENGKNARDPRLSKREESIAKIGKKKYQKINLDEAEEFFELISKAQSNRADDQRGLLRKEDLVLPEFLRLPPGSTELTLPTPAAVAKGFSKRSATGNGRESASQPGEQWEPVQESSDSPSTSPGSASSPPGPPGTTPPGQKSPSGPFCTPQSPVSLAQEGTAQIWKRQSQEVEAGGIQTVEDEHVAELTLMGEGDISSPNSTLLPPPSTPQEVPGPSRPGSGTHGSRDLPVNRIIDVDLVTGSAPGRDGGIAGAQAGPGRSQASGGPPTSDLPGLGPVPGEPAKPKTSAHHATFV
BLM inh-2 = BLM (human) helicase inhibition, confirmation; shares compounds with BLM inh-1; BLM DNA unwinding, fluorescence quenching, biochemical; Potency, µM, for the others: max response, negative = inhibition, hits mostly inhibitors; 40% of 220 active;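 further: strand separation dequenches TAMRA so unwinding raises red fluorescence; potency means the concentration at half of the fitted maximal effect; series mostly up to about 69 µM; on the % scale 0 is the no-effect control and ±100 the full control effect; nearly all actives have a fitted effect of over 45% in size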
RECQ1 inh conf = confirmation of human RECQ1 helicase inhibitors. shares compounds with RECQ1 inh-1. RECQ1 helicase DNA unwinding, fluorescence. Potency, µM (titrated, usually from 229 µM), for inactives: at the top dose activity change, negative = inhibition, most hits filed as inhibitors. 28% of 610 active. AID 2708; further: potency means the concentration at half of the fitted maximal effect; on the % scale 0 is the no-effect control and ±100 the full control effect; nearly all actives have a fitted effect of over 45% in size
RECQ1 inh-2 = confirmation of human RECQ1 helicase inhibitors | shares compounds with RECQ1 inh-1 | 15% of 1,100 active | AID 504841 | recombinant RECQ1 DNA unwinding, red fluorescence | Potency, µM (series often up to 119 µM), for inactives: at the highest dose activity, negative = inhibition, hits mostly inhibitors; further: potency means the concentration at half of the fitted maximal effect; on the % scale 0 is the no-effect control and ±100 the full control effect; nearly all actives have a fitted effect of over 50% in size
* hit, by the source's call; i = inactive; ? = inconclusive; . = no result given; ! = a repeat was not active; [ ] = dose if it differs, or a comment. The list is not random: actives were taken first. Their share in the collection is about 0.71%. Unless noted, the call rests on the fitted dose curve; in most records, active means well fitted curve in the direction sought with a large enough effect; inconclusive means small, poorly fitted or top-dose-only effect, or another doubt; inactive means no such curve, though single readings can be large; an effect the other way counts as inactive or inconclusive.

SMILES | TexasRed fluor | TRb-SRC2 inh | RGS12 GoLoco inh-1 | RECQ1 inh-1 | BLM inh-1 | ERG-DNA inh | others
CCOP(=O)(OCC)C(NC(=O)c1cccc2ccccc12)C(Cl)(Cl)Cl (stereo not drawn) | 32µM*[quencher] | -17%[53 µM] | 12% | -13% | 6% | 8%
CNc1ccc2oc(C[C@@H]3OC4(CC[C@@H]3C)O[C@H]([C@@H](C)C(=O)c3ccc[nH]3)[C@H](C)C[C@H]4C)nc2c1C(=O)O (stereo partly drawn) | -2% | -24% | 2% | ? | . | . | RECQ1 inh-2=9%
O=CNC(N1CCN(C(NC=O)C(Cl)(Cl)Cl)CC1)C(Cl)(Cl)Cl (stereo not drawn) | 1%[201 µM] | 4%[201 µM] | . | . | . | .
CC(C)CNC(=O)c1c(N)n(Cc2ccc3c(c2)OCO3)c2nc3ccccc3nc12 | 0% | 5% | -3% | i | 10µM* | -11% | BLM inh-2=-8%
CCC(C=C[C@@H]1OC(=O)C=C[C@H]1C)=C[C@H](C)CC=CC(C)=C[C@@H](C)C(=O)[C@@H](C)[C@H](O)[C@@H](C)CC(C)=CC(=O)O | 0%[2.82 µM] | 1%[2.82 µM] | 2%[0.551 µM] | ? | ? | . | RECQ1 inh-2=1.3µM*
Cc1onc(-c2c(Cl)cccc2Cl)c1C(=O)Nc1ccc2c(C(F)(F)F)cc(=O)oc2c1 | -4% | -8% | -6% | -3% | -1% | 14%
CCOP(=O)(OCC)C(NC(=O)Cc1ccccc1)C(Cl)(Cl)Cl (stereo not drawn) | -7% | 1% | 6% | -3% | 0% | -1%
COc1cc2c(cc1OC)C(c1c(O)n(CCc3ccccc3)c(=S)[nH]c1=O)NCC2 (stereo not drawn) | 5% | 10% | 51% | ? | -6% | 25% | RECQ1 inh-2=?
C[C@@H]1O[C@H](C[N+](C)(C)C)CS1 | 0% | -2% | 32µM* | -12% | . | .
C[N+]12CCC(CC1)C(C(O)(c1ccccc1)c1cccs1)C2 (stereo not drawn) | -2% | 1% | 3.5µM* | -2% | 0% | . | RGS12 GoLoco inh-2=25µM*
Cc1cnc(C2=NC(C)(C(C)C)C(=O)N2)c(C(=O)O)c1 (stereo not drawn) | 0%[201 µM] | -11%[201 µM] | . | . | . | .
CCC[CH2][Sn]([CH2]CCC)([CH2]CCC)[CH2]CCC | 1%[201 µM] | 7%[201 µM] | . | . | . | .
CC[C@@H](CO)NC(=O)[C@@H]1C=C2c3cccc4c3c(cn4C)C[C@H]2N(C)C1 | ? | ? | -66% | 40µM*! | -15% | -28% | RECQ1 inh conf=?
C/C(=N\NC(=O)Nc1cc(F)cc(F)c1)c1ncccc1C(=O)O | -2%[201 µM] | 2%[201 µM] | . | . | . | .
CN(N=O)c1cc(O)ccc1O | 13µM*[quencher] | ? | 5.6µM* | 1.6µM* | . | . | RGS12 GoLoco inh-2=?
N#C/C(=C\c1ccc(O)c(O)c1)C(=O)NCCCNC(=O)/C(C#N)=C/c1ccc(O)c(O)c1 | -6% | 10% | 10% | 0.45µM* | . | . | BLM inh-2=27µM*;RECQ1 inh conf=0.51µM*
N#Cc1c[nH]cc1-c1cccc2c1OC(F)(F)O2 | -8%[201 µM] | 0%[201 µM] | . | . | . | .
CCOP(=S)(OCC)SCSCC | -2%[201 µM] | 0%[201 µM] | . | . | . | .
CC1(C)CN=C(NN=C(/C=C/c2ccc(C(F)(F)F)cc2)/C=C/c2ccc(C(F)(F)F)cc2)NC1 | -1%[201 µM] | 2%[201 µM] | . | . | . | .
CCCC[N+]12CCC(CC1)C(Cc1ccccc1)C2 (stereo not drawn) | -2% | 2% | 2% | -19% | 2% | 6% | RGS12 GoLoco inh-2=4%
CCOP(=O)(OCC)C(NC(=O)c1ccccc1C)C(Cl)(Cl)Cl (stereo not drawn) | 3.2µM*[quencher] | 0%[53 µM] | -12% | -1% | -7% | 4%
Cc1cccc2sc3nncn3c12 | -4%[201 µM] | 1%[201 µM] | . | . | . | .
C[N+]1(C)C2CCC1CC(OC(=O)c1c[nH]c3ccccc13)C2 (stereo not drawn) | 2% | -4% | 14% | -3% | . | 23%
O=C1CC(N2CC=C(c3ccccc3)CC2)C(=O)N1c1ccc(F)cc1 (stereo not drawn) | 7% | 8% | 24% | 28µM* | -7% | 30% | RECQ1 inh-2=-24%
C[C@]12CC[C@@H]3c4ccc(OC(=O)N(CCCl)CCCl)cc4CC[C@H]3[C@@H]1CC[C@@H]2O | . | . | . | . | 14µM* | . | BLM inh-2=30µM*;RECQ1 inh conf=?
SMILES | TexasRed fluor | TRb-SRC2 inh | RGS12 GoLoco inh-1 | RECQ1 inh-1 | BLM inh-1 | ERG-DNA inh | others
CCOc1cc(C(C)(C)C)ccc1C1COC(c2c(F)cccc2F)=N1 (stereo not drawn) | 0%[201 µM] | 0%[201 µM] | . | . | . | .
O=C(O)COc1ccc(Cl)cc1 | -5%[201 µM] | 4%[201 µM] | . | . | . | .
CCn1c(C)[n+](CC(O)COCC2CC=CCC2)c2ccccc21 (stereo not drawn) | 0% | -12% | 2.2µM* | i | -2% | 3% | RGS12 GoLoco inh-2=14µM*
C[N+]12CCC(CC1)C(=C(c1ccccc1)c1ccccc1)C2 | -8% | 0% | 11µM* | i | 1% | -2% | RGS12 GoLoco inh-2=14µM*
CNc1ccc2oc(C[C@H]3O[C@@]4(CC[C@H]3C)O[C@H]([C@H](C)C(=O)c3ccc[nH]3)[C@H](C)C[C@H]4C)nc2c1C(=O)O | 1% | 1% | -7% | ? | -27% | -8% | RECQ1 inh-2=-11%
O=C(O)c1ccccc1-c1nc2ccccc2n1-c1ccccc1 | -1% | -5% | 12% | 11µM* | 0% | 0% | RECQ1 inh conf=40µM*;RECQ1 inh-2=1.8µM*
CNC(=O)Oc1cc(C)c(SC)c(C)c1 | 2%[201 µM] | 3%[201 µM] | . | . | . | .
O=C(CSC1c2ccccc2-c2ccccc21)N/N=C/c1ccccc1C(=O)O | -1% | -13% | -7% | i | -1% | -5%
Cc1ccc(/C=C2\C(=O)NC(=S)N(c3cccc(F)c3)C2=O)o1 | . | . | . | . | -11% | 44%
Cc1nc2c(=O)n(C)c(=O)nc-2n(C)n1 | -2% | -16% | -2% | i | 0.79µM* | 11%
N[C@@H](Cc1cc(Br)c(O)c(Br)c1)C(=O)O | 0% | -1% | 11µM*! | -15% | 0% | .
CN1/C(=C\C=C2C(=O)NC(=O)NC2=O)C(C)(C)c2ccccc21 | -1% | -4% | 19% | -14% | 2% | 7%
CC1COC(Cn2cncn2)(c2ccc(Oc3ccc(Cl)cc3)cc2Cl)O1 (stereo not drawn) | 0%[201 µM] | -6%[201 µM] | . | . | . | .
CNc1cnn(-c2cccc(C(F)(F)F)c2)c(=O)c1Cl | 4%[201 µM] | -2%[201 µM] | . | . | . | .
